The values that follow come from PubChem BioAssay AID1259336 (Sattelle Laboratory, UCL Respiratory, Division of Medicine, …, 2017).

SMILES strings stand for the structures. Calls of active or inactive are those of the source. No stated cut-off is given here; in the data, active means log2 fold change growth below about -1.8; inactive means the rest.

The nature of the experiment: C. elegans growth inhibition, whole organism, log2 fold change (AID 1259336).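 Further: growth scored by imaging after five days at 20 °C.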 To be noted: anthelmintic screen, stronger effect = lower value.
Take `C[C@@H](c1cc(Cl)cc(Cl)c1)N(C)c1ncc2c(N)nc(N)nc2n1`: the log2 fold change growth was -0.371 (inactive). `CC[C@H](NC(=O)c1ccccc1NC(=O)c1ccc(C)cc1)C(=O)OC`: the log2 fold change growth is 0.0874 (inactive).

Turning to `CCOc1ccc(OCC(=O)Nc2cc(C)cc(C)c2)cc1`, the log2 fold change growth was -0.0899 (inactive).

Take `COc1ccc2nc(C)cc(OCC(=O)NCc3ccccc3)c2c1`: the log2 fold change growth was 0.118 (inactive). As to `Nc1ccc(C(=O)Nc2ccc(-c3nc4ccccc4o3)cc2)cc1`, the log2 fold change growth was -7.04 (active). The figure for `CN1CCN(CCCOc2ncc(Nc3ncc(-c4ccc(C(F)(F)F)c(F)c4)nc3C(N)=O)cn2)CC1` is -0.568 (inactive). For `O=C1COCc2ccc(Br)cc2N1Cc1ccc(C(F)(F)F)cc1` the value was -0.402 (inactive); for `COc1cc(C(F)(F)F)nc2ccc(C)c(N)c12`, 0.198 (inactive). For the compound `COc1nc2ccc(Br)cc2cc1[C@@H](c1ccccc1)[C@@](O)(CCN(C)C)c1cccc2ccccc12`, the log2 fold change growth is 0.248 (inactive). In the case of `CNc1cc(C)nc([C@@H]2CN(C(=O)c3n[nH]c4ccccc34)CCO2)c1`, the log2 fold change growth is 0.0798 (inactive).

As to `N[C@@H](CC(=O)c1ccc(Cl)cc1Cl)C(Cl)(Cl)Cl`, the log2 fold change growth was -0.444 (inactive). For `Nc1ncnc2c1ncn2C[C@@H](O)[C@@H](O)C(=O)O` the value was -0.0899 (inactive). As to `CC(=O)NC[C@H]1CN(c2ccc(-c3ccc(CNCc4cn[nH]n4)cc3)c(F)c2)C(=O)O1`, the log2 fold change growth was 0.387 (inactive). The figure for `Cc1nc(-c2ccccn2)nc(NCCc2ccc(S(C)(=O)=O)cc2)c1Cl` is -0.702 (inactive); for `C[C@H](C(N)=O)N1CCCC[C@H]1c1ccc(OCc2cccc(F)c2)cc1` it is -0.0659 (inactive). The figure for `O=C(Nc1c(O)cccc1-c1nc2c(C(=O)O)cccc2o1)c1cc(-c2ccccc2)on1` is -0.772 (inactive).

Turning to `Cc1ccc2[nH]c3c(NCCN(C)C)ncnc3c2c1`, the log2 fold change growth was 0.351 (inactive). For the compound `CC(C)(CN)c1nc(-c2ccc(Cl)c(O)c2)c(-c2ccnc(N)n2)[nH]1`, the log2 fold change growth was -0.414 (inactive). For `OCCc1ccc(Nc2nccc(-c3nnc4ccccn34)n2)cc1` the value was -0.0214 (inactive).

With `COc1ccccc1CNC(=O)c1cc(C2CC2)nc2c1cnn2C(C)C`, the log2 fold change growth is -0.297 (inactive).

Consider `FC(F)(F)c1nnc2ccc(Cl)nn12`, for which the log2 fold change growth is -0.128 (inactive). Take `CC(C)[C@H](Oc1cccc2ccccc12)C(=O)O`: the log2 fold change growth was 0.534 (inactive). For `COc1ccc(C2(C(=O)Nc3ccc(Br)cc3)CCCC2)cc1` the value was -0.749 (inactive). Regarding `Cc1nn(C)cc1[C@H](C)Nc1nncc(-c2ccc(C(F)(F)F)cc2)n1`, the log2 fold change growth was 0.429 (inactive).

On to `Nc1ncnc2c1c(Cc1cccc3ccccc13)nn2CC1CCNCC1`, for which the log2 fold change growth was -0.11 (inactive).
